This is a sample that favours compounds with a hit; in the whole collection about 1.9% have one here.
PP1 inh – PP1-alpha phosphatase inhibitors, primary screen, counter-screen for PP5 inhibitor project, biochemical, fluorescence, OMFP substrate, single point; purified PP1alpha; inhibition, % at 6.7 µM; AID 2235, 2010; Serine/threonine-protein phosphatase PP1-alpha catalytic subunit (Homo sapiens), P62136; 320,000 tested, 0.9% active;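 active = inhibition above the mean inhibition of all tested compounds plus 3 SD, computed separately for each screening campaign, cut at about 15% in these data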
Target sequence (P62136 whole entry, looked up): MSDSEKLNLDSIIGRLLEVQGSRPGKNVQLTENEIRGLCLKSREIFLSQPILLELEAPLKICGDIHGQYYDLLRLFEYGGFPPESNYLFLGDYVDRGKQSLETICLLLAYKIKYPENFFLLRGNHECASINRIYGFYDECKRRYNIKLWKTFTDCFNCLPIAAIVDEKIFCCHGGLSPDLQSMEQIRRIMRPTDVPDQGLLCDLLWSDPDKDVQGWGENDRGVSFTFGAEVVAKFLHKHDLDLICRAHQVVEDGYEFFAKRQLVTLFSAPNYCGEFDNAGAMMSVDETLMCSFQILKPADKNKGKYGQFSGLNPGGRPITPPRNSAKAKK
H9c2 protect – cardioprotection against H2O2-induced cell death, primary screen, uHTS, H9c2 cells, ATPLite luminescence; protection from H2O2 cell death, % at 20 µM; H9c2 cardiomyocytes, H2O2 injury protection, 2 h; 360,000 tested, 0.63% active;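 active = compounds giving at least 50% protection of heart cells from peroxide-induced death in the single-dose screen, raw or plate-pattern-corrected value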;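 note: 0% = DMSO wells with peroxide and 100% = DMSO wells without peroxide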
PP5 primary – PP5 phosphatase inhibitors, primary screen, biochemical, fluorescence; inhibition, % at 6.7 µM; purified PP5c, OMFP substrate fluorescence; 320,000 tested, 0.18% active; Serine/threonine-protein phosphatase 5 (Homo sapiens), P53041;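 active = inhibition above the campaign's mean inhibition across all tested compounds plus 3 SD, cut at about 9.5% in these data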;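 note: 0% = DMSO only and 100% = 100 µM cantharidin control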
ATG4B inh – ATG4B protease inhibitors, primary screen, biochemical, fluorescence, uHTS. inhibition, % at 8.33 µM. Cysteine protease ATG4B (Homo sapiens), Q9Y4P1. 340,000 tested, 0.51% active. ATG4B cleavage of LC3-PLA2, NBD-HPC fluorescence, 1 h; in the data active = inhibition above about 40%
ATG4B confirm – ATG4B protease inhibitors, retest, confirmation, biochemical, fluorescence, single concentration | shares compounds with ATG4B inh | ATG4B protease fluorescent substrate cleavage assay | inhibition, % at 8.33 µM | 320 tested, 92% active | AID 504757, 2011; in the data active = inhibition above about 39%
PLA2 ctr – PLA2 enzyme inhibition, counter-screen for ATG4B inhibitor project, biochemical, single concentration, uHTS hits | shares compounds with ATG4B inh | purified PLA2, NBD-C6-HPC fluorescence, 45 min | inhibition, % at 8.33 µM | 1,600 tested, 66% active; in the data active = inhibition above about 50%
Target sequence (P04054 whole entry, looked up): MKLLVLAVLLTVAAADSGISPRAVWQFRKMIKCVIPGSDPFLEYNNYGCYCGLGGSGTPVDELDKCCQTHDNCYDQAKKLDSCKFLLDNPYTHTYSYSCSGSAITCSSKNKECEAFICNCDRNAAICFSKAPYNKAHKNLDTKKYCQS
* hit, by the source's call; . = not tested or not shown; ! = not active in a repeat.

SMILES | PP1 inh | H9c2 protect | PP5 primary | ATG4B inh | PLA2 ctr | others
O=C(CCCN1C(=O)/C(=C/c2cccs2)SC1=S)NNC(=O)c1ccncc1 | -3 | -5 | 0 | 3 | .
CC(=NNC(=O)c1cccc(S(=O)(=O)N2CCOCC2)c1)c1ccc(Cl)cc1 | . | -1 | . | -5 | .
Cc1c(C(=O)Nc2ccccc2[N+](=O)[O-])csc1-c1ccccc1 | 0 | -14 | 3 | 59* | 48
CCC(=O)NC(=S)Nc1cccc(Cl)c1N1CCCCC1 | 1 | -20 | -1 | 42* | 39 | ATG4B confirm=61*
Cc1ccc(-c2nnc(Nc3ccc(CC(N)=O)cc3)c3ccccc23)cc1S(N)(=O)=O | 0 | 0 | 0 | 88* | 89*
Cc1cccc(C(=O)O/N=C2\CCCc3ccccc32)c1 | 1 | -12 | 0 | 45* | 50
COC(=O)N/N=C/c1cn(Cc2ccc(Cl)cc2Cl)c2ccccc12 | -2 | -5 | 4 | 53* | 61*
CN(Cc1ccc(F)cc1)C(=O)COc1ccccc1-c1ccccc1 | 0 | 2 | 3 | 48* | 48
CCC(C)c1ccccc1NC(=O)COC(=O)c1ccc2[nH]c3c(c2c1)CCCC3 (centres undefined) | 1 | -21 | 3 | 42* | 57*
NC(=O)C1CCN(c2nc(-c3cc4ccccc4o3)cs2)CC1 | . | -12 | . | 45* | 49
Cc1ccc(Cn2c(SCCN3CCOCC3)nc3c2c(=O)n(C)c(=O)n3C)cc1 | 1 | 36 | -1 | -6 | .
Cc1ccc(CNC(=O)c2cc3c(=O)n4ccccc4nc3n(Cc3ccco3)c2=N)cc1 | -1 | -13 | -1 | -2 | .
COc1ccc(C2=CC3=C(Br)C(=O)C(C)(OC(=O)C4CCCC4)C(=O)C3=CO2)cc1 (centres undefined) | -1 | 5 | 2 | 65* | 81*
COc1cccc(OC)c1C(=O)OCC(=O)NCCNC(=O)COC(=O)c1c(OC)cccc1OC | . | 5 | . | . | .
CCN(C(=O)COC(=O)CCS(=O)(=O)c1ccc(C)cc1)C1CCS(=O)(=O)C1 (centres undefined) | -3 | 1 | -1 | 1 | .
CCOC(=O)c1c(C)[nH]c(C)c1C(=O)CSc1nc2ccccc2n1CC | 1 | 9 | 3 | 0 | .
O=C(O)c1cc(-c2ccco2)nc2ccc(Br)cc12 | 6 | 9 | -3 | 78*! | 23 | ATG4B confirm=65*
COc1ccc(N2CCN(C(=O)c3ccc4c(c3)CC(c3ccccc3)OC4=O)CC2)cc1 (centres undefined) | . | -5 | . | -9 | .
CC(=O)c1cccc(NC(=O)NC2CCCc3ccccc32)c1 (centres undefined) | 2 | 4 | 0 | 53* | 67*
N#Cc1ccc(C(=O)OCCCc2cc3ccccc3c(=O)o2)cc1 | -6 | -18 | 2 | -8 | .
O=C(C1COc2ccccc2O1)N1CCN(c2nc3c(F)cc(F)cc3s2)CC1 (centres undefined) | 0 | 2 | -1 | -2 | .
CCOc1ccc(C(=O)C2CCN(CC(=O)Nc3ccccc3N3CCOCC3)CC2)cc1 | 6 | 3 | 5 | 44* | 34 | ATG4B confirm=65*
O=C(Nc1cc(C(F)(F)F)ccc1N1CCOCC1)c1cccc(S(=O)(=O)N2CCOCC2)c1 | . | -4 | . | . | .
CN(C)c1ccnc(Oc2ccc(C(C)(C)C)cc2)c1C#N | 3 | -12 | 5 | 75* | 80*
O=C(Nc1ccccc1N1CCN(c2ccccc2)CC1)c1ccccc1 | -3 | 9 | 1 | 44* | 43 | ATG4B confirm=62*
SMILES | PP1 inh | H9c2 protect | PP5 primary | ATG4B inh | PLA2 ctr | others
Cc1ccc(C(=O)CC(=O)c2cc(Cl)ccc2O)cc1 | 1 | -17 | 3 | 46* | 47 | ATG4B confirm=72*
CCc1nc(N2CCC(C)CC2)c2oc3ccccc3c2n1 | -3 | -22 | 1 | 57* | 68*
Nc1ccc(C#Cc2ccc3c(=O)c4ccccc4oc3c2)cc1 | 0 | -7 | 3 | 5 | .
COC(=O)CCC(=O)OC1(C)C(=O)C2=COC(c3ccc(OC)cc3)=CC2=C(Br)C1=O (centres undefined) | 0 | . | -1 | 51* | 57*
CC(C(=O)Nc1ccc(C(=O)O)c(O)c1)N1C(=O)/C(=C\c2ccco2)SC1=S (centres undefined) | -2 | -6 | -4 | 48* | 12 | ATG4B confirm=62*
CC(CNC(=S)Nc1cc(F)cc(F)c1)CSc1ccc(Cl)cc1 (centres undefined) | 1 | -15 | 3 | 46* | 69*
Nc1nc(SCc2nnc(SCC(=O)O)n2-c2ccccc2)nc2sc3c(c12)CCCC3 | -1 | 3 | 1 | 46* | 63*
COc1ccc(C(C(=O)NCC2CCCO2)N(Cc2ccccc2)C(=O)c2snc(C(N)=O)c2N)cc1OC (centres undefined) | 2 | 6 | -3 | 0 | .
C/C(CCc1oc2ccccc2c1-c1ccc(C)o1)=N/O | 1 | -8 | 1 | 61* | 64*
Cc1cccn2c(=O)c(/C=C(\C#N)S(=O)(=O)c3ccccc3)c(N3CCN(c4ccccc4)CC3)nc12 | -4 | 2 | 0 | 5 | .
Cc1cccc(C)c1OCC(=O)Nc1cccc(NC(=O)c2ccco2)c1 | 0 | 0 | 5 | 48* | 49 | ATG4B confirm=57*
Cc1ccc(Nc2cnn(C34CC5CC(CC(CC(=O)O)(C5)C3)C4)c(=O)c2Cl)c(Cl)c1 | -3 | 3 | 0 | -3 | .
Cc1ccc(-c2ccc(/C=N/NC(=O)Cc3nnc(N)s3)o2)cc1Cl | 3 | 15 | 2 | 68* | 77*
CC(C)c1[nH]nc2c1C(c1ccc(OC(=O)c3ccco3)cc1)C(C#N)=C(N)O2 (centres undefined) | -7 | 2 | 4 | 83* | 84*
Cc1ccc(S(=O)(=O)NCC(C)n2cncn2)cc1C (centres undefined) | -5 | -6 | 1 | -11 | .
COc1ccccc1Cn1[nH]nnc1=S | 1 | 6 | 2 | 4 | .
Cc1c(Cl)cccc1NC(=O)COC(=O)c1c2c(nc3ccccc13)CCN(Cc1ccccc1)C2 | 4 | 46 | 3 | 74* | 85*
N#Cc1cccc(NC(=O)CSc2sc3c(O)cc(=O)[nH]c3c2C#N)c1 | 9 | 6 | 2 | 1 | .
COc1ccc(C(=O)N/N=C/c2ccc(OC)c(COc3ccccc3)c2)cc1 | 2 | 30 | 3 | -1 | .
O=C(O)c1ccc(CP(=O)(c2ccccc2)c2ccccc2)cc1 | 3 | 6 | 0 | 1 | .
O=C(c1ccc(Cl)cc1)c1oc2ccccc2c1CS(=O)c1ccccc1 (centres undefined) | 2 | 10 | 2 | 54* | 59*
COc1ccc(C2=CC3=C(Br)C(=O)C(C)(OC(=O)c4ccc(Cl)nc4)C(=O)C3=CO2)cc1 (centres undefined) | 1 | . | -1 | 67* | 59*
C=CCN1CCc2cc(O)c(O)cc2C(c2ccccc2)C1 (centres undefined) | 1 | 38 | 0 | -12 | .
